The values below come from PubChem BioAssay (NCI).

Some test systems named below: HCT-15 colon; HT29 colon; SNB-75 CNS; SNB-19 CNS; U251 CNS; PC-3 prostate; SK-MEL-5 melanoma; UACC-62 melanoma; LOX IMVI melanoma; SK-MEL-28 melanoma; SK-MEL-2 melanoma; SN12C renal; UO-31 renal; TK-10 renal; ACHN renal; CAKI-1 renal; A498 renal; CCRF-CEM leukemia; MOLT-4 leukemia.
Assay in all cases: NCI-60 one-dose screen, 48 h (100 = growth as untreated, 0 = no growth, -100 = all killed)
Common to all, as to conditions: 10 µM unless noted

This is part of a sample that, as a whole, favours compounds with a hit. Of some 83,000 tested, about 20% had one in any assay.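 Growth was measured after 48 h exposure to one concentration of compound in 96-well plates. Values under 10 count as active.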 Unmarked numbers belong to inactive results. Activity calls are given as the source filed them.

Consider `Cc1ccc2c(c1)ncn2-c1ncnc2c1CC(C)c1ccccc1N2C` (stereo not given), for which the growth in the test on HCT-15 colon is 8.43% (active); in the test on HT29 colon it was 0.836% (active); in the test with SNB-75 CNS, 43.9%; in the test on SNB-19 CNS, 37.6%; in the test on U251 CNS it was 12.1%; in the test on PC-3 prostate it was 20.9%. The growth with SK-MEL-5 melanoma is -49.2% (active); in the test with UACC-62 melanoma, 21.5%; in the test with LOX IMVI melanoma it was 20.8%; with SK-MEL-28 melanoma, 44.4%; with SK-MEL-2 melanoma, 32.7%; with SN12C renal it was 21.2%. Besides, the growth in the test on UO-31 renal is 26.9%; in the test with TK-10 renal, 8.21% (active); with ACHN renal, 20.2%; in the test with CAKI-1 renal, 19.6%; in the test on A498 renal it was -11.7% (active); with CCRF-CEM leukemia, 13.3%. Also, the growth in the test on MOLT-4 leukemia is 12%.
As to `Cc1ccc(C2=NN(c3ccc(S(=O)(=O)NC(=O)NCc4ccccc4)cc3)C(c3ccc(N(C)C)cc3)C2)c(C)c1` (stereo not given), the growth is 32.6% in the test on HCT-15 colon; 43% with HT29 colon; 65.1% in the test with SNB-75 CNS; 54.8% with SNB-19 CNS; 22.6% with U251 CNS; 32.7% in the test with PC-3 prostate. Moreover, the growth in the test with SK-MEL-5 melanoma is 12.2%; in the test on UACC-62 melanoma, 54.7%; in the test with LOX IMVI melanoma, 36.3%; with SK-MEL-28 melanoma, 26.6%; with SK-MEL-2 melanoma, 40.9%; in the test on SN12C renal it was 46.5%. The growth is 38.3% in the test on UO-31 renal; 66.5% in the test on TK-10 renal; 44.7% in the test with ACHN renal; 47.7% with CAKI-1 renal; 51% in the test with A498 renal; 42% with CCRF-CEM leukemia. For the same molecule, the growth in the test with MOLT-4 leukemia is 23.1%.
Consider `Cc1cc(C)c(S(=O)(=O)N2CCN(c3cc4c(cc3F)c(=O)c(C(=O)O)cn4C3CC3)CC2)c(C)c1`, for which the growth was 55.1% in the test on HCT-15 colon; 28.3% in the test on HT29 colon; 36.6% with SNB-75 CNS; 66.3% in the test on SNB-19 CNS; 19.7% in the test with U251 CNS; 67.9% with PC-3 prostate. Also, the growth is 54.9% in the test on SK-MEL-5 melanoma; 76.6% with UACC-62 melanoma; 29.6% in the test with LOX IMVI melanoma; 69.1% with SK-MEL-28 melanoma; 90.5% in the test with SK-MEL-2 melanoma; 13.9% with SN12C renal. The growth with UO-31 renal was 16.1%; with TK-10 renal, 86.5%; in the test on ACHN renal, 51.3%; with CAKI-1 renal, 67.1%; in the test on A498 renal it was 63%; with CCRF-CEM leukemia, 37.3%. The growth in the test on MOLT-4 leukemia was 61%.
Regarding `CN(C)c1ccc(-c2ccc(-c3ccc(C(=N)N)cn3)o2)cc1`, the growth in the test on HCT-15 colon was -46.6% (active); in the test on HT29 colon, -61.5% (active); in the test with SNB-75 CNS, -85.6% (active); in the test with SNB-19 CNS, 12.7%; in the test with U251 CNS it was -91.1% (active); in the test on PC-3 prostate it was 7.95% (active). Moreover, the growth was -95.8% (active) in the test with SK-MEL-5 melanoma; -97.9% (active) in the test on UACC-62 melanoma; -94.8% (active) with LOX IMVI melanoma; -79.6% (active) in the test with SK-MEL-28 melanoma; -85.4% (active) in the test with SK-MEL-2 melanoma; -85.2% (active) with SN12C renal. For the same molecule, the growth in the test on UO-31 renal was -69.4% (active); with TK-10 renal, -64.7% (active); with ACHN renal, -83.5% (active); in the test on CAKI-1 renal, -72.5% (active); in the test on A498 renal, -9.83% (active); in the test on CCRF-CEM leukemia, -2.2% (active). Further, in the test on MOLT-4 leukemia, the growth is -52.1% (active).
For the molecule `c1cc(-c2ccc3c(c2)OCO3)n2nccc2n1`, the growth in the test on HCT-15 colon was 97.2%; with HT29 colon it was 103%; in the test on SNB-75 CNS, 84.5%; in the test on SNB-19 CNS, 101%; in the test with U251 CNS, 95.8%; with PC-3 prostate it was 93.9%. Also, the growth with SK-MEL-5 melanoma was 98.2%; with UACC-62 melanoma it was 113%; in the test on LOX IMVI melanoma, 102%; in the test on SK-MEL-28 melanoma, 105%; in the test with SK-MEL-2 melanoma, 108%; with SN12C renal, 108%. In addition, the growth is 90.9% with UO-31 renal; 104% with TK-10 renal; 98.2% in the test on ACHN renal; 94.4% in the test with CAKI-1 renal; 81.5% in the test on A498 renal; 100% with CCRF-CEM leukemia. Besides, in the test on MOLT-4 leukemia, the growth was 97.1%.
`CCSc1nnc(NC(=O)Cc2ccc(Cl)cc2)s1`: the growth with HCT-15 colon is 98.3%; with HT29 colon it was 114%; in the test on SNB-75 CNS, 106%; in the test with SNB-19 CNS, 97.4%; in the test on U251 CNS, 98.7%; in the test on PC-3 prostate, 101%. The growth is 107% with SK-MEL-5 melanoma; 97% with UACC-62 melanoma; 97.1% in the test on LOX IMVI melanoma; 113% with SK-MEL-28 melanoma; 73.4% in the test on SK-MEL-2 melanoma; 105% in the test with SN12C renal. Besides, the growth in the test with UO-31 renal was 40%; in the test with TK-10 renal, 113%; with ACHN renal, 103%; in the test on CAKI-1 renal, 102%; in the test with A498 renal, 100%; with CCRF-CEM leukemia, 87.9%. Besides, the growth in the test on MOLT-4 leukemia is 103%.
Turning to `COC12CC(=O)C(C(C)=O)=C(O)C1(C)c1c(O)c(C)c(O)c(C(C)=O)c1O2` (stereo not given), the growth in the test on HCT-15 colon was 66.6%; in the test with HT29 colon, 86.5%; with SNB-75 CNS, 83.5%; with SNB-19 CNS, 52.8%; with U251 CNS, 57.2%; in the test with PC-3 prostate it was 73%. In addition, the growth is 46.1% with SK-MEL-5 melanoma; 40.6% with UACC-62 melanoma; 57.5% with LOX IMVI melanoma; 86.4% with SK-MEL-28 melanoma; 41.9% in the test on SK-MEL-2 melanoma; 49.1% with SN12C renal. Also, the growth with UO-31 renal was 48.9%; in the test on TK-10 renal it was 78.4%; in the test with ACHN renal, 77.9%; in the test with CAKI-1 renal it was 71.5%; with A498 renal, 61.1%; in the test with MOLT-4 leukemia it was 75.3%.
Turning to `CN(C)c1ccc(/C=C\N=Nc2ccc(Br)cc2)cc1`, the growth with HCT-15 colon was 36.2%; in the test with HT29 colon, 52.9%; in the test on SNB-75 CNS, 82%; in the test on SNB-19 CNS it was 96.2%; with U251 CNS it was 68.4%; in the test on PC-3 prostate it was 52.3%. Also, the growth with SK-MEL-5 melanoma is 76.5%; in the test with UACC-62 melanoma, 17.2%; in the test on LOX IMVI melanoma it was 13.2%; in the test with SK-MEL-28 melanoma it was 83.9%; in the test with SK-MEL-2 melanoma it was 72%; in the test on SN12C renal, 65.8%. In addition, the growth with UO-31 renal was 32.6%; with TK-10 renal, 68.5%; in the test with ACHN renal it was 60.4%; in the test on CAKI-1 renal, 51.5%; with CCRF-CEM leukemia, 29.7%; with MOLT-4 leukemia it was 29.2%.
